# HT1080 IDH1KD tx = toxicity to HT-1080 IDH1 knockdown cells (counter line); 360,000 compounds, 2% hits; Potency, µM (titrated, usually from 46.1 µM), most hits filed as cytotoxic; HT-1080 IDH1 knockdown viability, ATP luminescence, 48 h
#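 Using the IDH1-knockdown HT-1080 line run in the same batch and compound series as the NT line, viability after 48 h at 37 °C was determined by CellTiter-Glo luminescence and expressed as % activity.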
# DT40 TDP1 CPT = growth inhibition of DT40 Tdp1-/-;hTDP1 cells with camptothecin (screen for TDP1 inhibitors); chicken DT40 Tdp1-/-;hTDP1 cells + 20 nM CPT, ATP luminescence, 48 h; Potency, µM (highest dose often 46.2 µM), usual class: inhibitors; 420,000 compounds, 12% hits; also: nearly all actives have a fitted effect of over 55% in size
#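 Chicken DT40 Tdp1-/- cells complemented with human TDP1, 400 cells/well, exposed to compounds plus 20 nM camptothecin for at least 48 h at 37 C; viability read as ATP content by CellTiter-Glo luminescence.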
# TGFb inhibitor = TGF-b pathway inhibition; HepG2 CAGA-GFP TGF-b/SMAD3 reporter, GFP fluorescence, 18 h; TGF-beta stimulated, 500 pg/mL final; Potency, µM (highest dose often 46.1 µM), most hits filed as inhibitors; 410,000 compounds, 1.2% hits; also: nearly all actives have a fitted effect of over 65% in size
#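 HEPG2 CAGA-GFP, 1000 cells/well; 2 h settle, 37 C; cpd via pin tool; TGF-b 500 pg/mL final; 18 h, 37 C; GFP imaging ex488/em500-530; %Activity normalised to -TGF-b and +DMSO controls; CRC fit, curve class.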
# HepG2 viability = counter-screen for TGF-b inhibitors: cytotoxicity in HepG2 cells | Potency, µM (doses to about 46.1 µM), actives largely listed as cytotoxic | 410,000 compounds, 0.76% hits | HepG2 CAGA-GFP viability, ATP luminescence, 18 h
#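 HepG2 CAGA-GFP cells (1000/well, DMEM with 1% FBS) received compound, then TGF-beta at 500 pg/mL final, and were incubated 18 hours at 37 degrees C. Viability was read by CellTiter-Glo luminescence. Media-only wells were set as complete cell-killing and DMSO as no toxicity.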
# DT40 TDP1 no CPT = qHTS for Inhibitors of human tyrosyl-DNA phosphodiesterase 1 (TDP1): qHTS in cells in absence of CPT | 420,000 compounds, 15% hits | DT40 Tdp1-/- hTDP1 cells, no CPT, ATP luminescence, 48 h | Potency, µM (highest dose often 46.2 µM), most hits filed as inhibitors | AID 686978, 2013; also: nearly all actives have a fitted effect of over 55% in size
#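 Growth of hTDP1-complemented DT40 Tdp1-knockout cells is measured by ATP luminescence after at least 48 hr compound exposure at 37 °C, with DMSO substituting for the 20 nM CPT used in the parallel screen.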
# HT1080-NT tox = kills 2HG-producing HT-1080-NT fibrosarcoma cells | HT-1080-NT fibrosarcoma viability, CellTiter-Glo ATP luminescence, 48 h | Potency, µM (highest dose often 46.1 µM), actives largely listed as cytotoxic | 360,000 compounds, 1.6% hits;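 also: NT is the 2HG producing partner of a matched IDH1 knockdown line; nearly all actives have a fitted effect of over 55% in size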
#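 Compounds were tested in concentration-response format on HT-1080-NT cells for 48 hours at 37 degrees C. Cell viability came from CellTiter-Glo luminescence; curves were classified by r2, response magnitude and activity.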
# A number is an active result; 0 = inactive; ? = inconclusive; - = no result given; [ ] = another dose, or the depositor's remark. Only some compounds are listed: those with a hit (about 17% of all), similar ones and a draw of the others. Calls follow the shape of the dose curve; as a rule, active = well fitted curve in the direction sought with a large enough effect; inconclusive = small, poorly fitted or top-dose-only effect, or another doubt; inactive = no such curve, though single readings can be large; an effect the other way counts as inactive or inconclusive.
SMILES,HT1080 IDH1KD tx,DT40 TDP1 CPT,TGFb inhibitor,HepG2 viability,DT40 TDP1 no CPT,HT1080-NT tox
CCOc1ccc(S(=O)(=O)NCCC(=O)N2CCN(c3ccccc3O)CC2)cc1,0,0,0,0,0,0
CCN(CC)CCCNC(=O)Cn1c(-c2cccs2)cc2cc(Cl)ccc21,-,?,?,0,21µM,-
O=C(OCc1ccco1)c1ccc2c(c1)N(Cc1ccc([N+](=O)[O-])cc1)C(=O)c1ccccc1S2,-,-,0,0,-,-
Cc1c([N+](=O)[O-])c([N+](=O)[O-])nn1CC(=O)N1CCCCC1,0,0,0,0,0,0
O=c1[nH][nH]c2c1[C@H](CCc1cccc(Cl)c1)O[C@H](C1CC1)C2,0,0,-,-,?,0
CC(C)N(Cc1nccn1C)C(=O)c1cc(COc2cccc(C(F)(F)F)c2)on1,0,16µM,?,0,13µM,0
O=C(O)CSc1nnc(NC(=O)CN2CCOCC2)s1,0,0,0,0,0,0
Cc1cc(-n2c(=O)[nH]c(=O)n(C)c2=O)ccc1Oc1ccc(S(=O)(=O)C(F)(F)F)cc1,-,?,-,-,17µM,-
Cc1cc(NC(=O)Nc2ccccc2)n(C(C)(C)C)n1,0,0,0,0,0,0
COc1cc2c(cc1OC)C(CCc1ccccc1)=NCC2,0,?,0,0,16µM,0
O=C(NCCc1ccccc1)c1ccc(CSc2nc3cccnc3n2Cc2ccccc2F)cc1,-,?,0,0,9.2µM,-
CCN(CC)CCn1c(NCc2ccc3c(c2)OCO3)nc2ccccc21,0,13µM,0,0,16.4µM,0
CCC(C)n1c(SCC(=O)NC2CC2)nc2ccccc2c1=O (centres undefined),0,?,0,0,?,0
O=C(N/N=C\c1c(O)ccc2ccccc12)c1ccc(S(=O)(=O)N2CCCCC2)cc1,?,3.3µM,0,0,3.7µM,?
CCOC(=O)C1=CCN(S(=O)(=O)c2ccccc2Br)C1c1cccc(Cl)c1 (centres undefined),?,?,0,0,?,?
O=C(COc1ccccc1)Nc1ccc2nc(SCC(=O)N3CCCC3)sc2c1,-,?,?,0,23µM,-
CCOc1ccccc1NC(=O)CSc1ncnc2c1oc1ccccc12,0,29µM,0,0,?,0
C=CCc1c(C)nc(N)[nH]c1=O,0,0,0,0,0,0
CC1CN(S(=O)(=O)c2ccc(C(=O)Nc3ccc(S(=O)(=O)N4CCOCC4)cc3)cc2)CC(C)O1 (centres undefined),0,?,0,0,13µM,0
CC(C)c1cccc(C(C)C)c1NC(=O)CCl,0,?,0,0,16.4µM,0
CC/C(=N/NC(=O)c1ccc2c(c1)OCO2)c1ccccc1O,23µM,6.5µM,2.5µM,0,3.7µM,0
COc1ccc(C2=NC(C)(C)Cc3cc(OC)c(OC)cc32)cc1,0,0,0,0,?,0
Cc1ccnc(OC(C(=O)O)C(OCc2ccccc2)(c2ccc(F)cc2)c2ccc(F)cc2)n1 (centres undefined),0,0,0,0,0,0
CC1CC(C)CN(CC(=O)c2c[nH]c3ccccc23)C1 (centres undefined),0,?,0,0,23µM,0
CCOC(=O)C(=Cc1ccc(-n2cncn2)cc1)C(=O)OCC,5.2µM,12µM,?,0,13µM,16µM
SMILES,HT1080 IDH1KD tx,DT40 TDP1 CPT,TGFb inhibitor,HepG2 viability,DT40 TDP1 no CPT,HT1080-NT tox
CCOC(=O)N1CCc2c(sc3c2c(=O)n(CCc2ccccc2)c(=O)n3CC(=O)Nc2ccc(C)cc2)C1,-,9.2µM,0,0,7.31µM,-
CN(C)c1ccc(C(CNC(=O)c2ccccc2F)N2CCc3ccccc32)cc1 (centres undefined),-,10.3µM,?,0,?,-
Cc1cc(C)c2c(N)c(C(=O)NN3CC(=O)N(c4cccc(Cl)c4)CC3=O)sc2n1,0,0,0,0,0,0
COc1ccc(C(C)(O)c2nc(-c3cccc(F)c3)cs2)cc1 (centres undefined),?,?,0,0,?,?
O=C(N/N=C/c1cc([N+](=O)[O-])ccc1Cl)c1cnccn1,?,3.3µM,0,0,5.8µM,4.1µM
O=S(=O)(c1ccc(SCCOc2ccc(Br)cc2)nc1)N1CCCC1,0,?,0,0,16µM,0
Cc1cc(NC(=O)CN2CCC(C)CC2)nc2c1c(=O)oc1ccccc12,-,?,0,0,20.6µM,-
COc1ccc(Nc2cc(C(=O)NCCCN3CCN(C)CC3)c3ccccc3n2)cc1OC,0,0,0,0,0,0
COc1cccc(OC)c1C(=O)Nc1ccc(N2CCN(C(=O)c3ccco3)CC2)cc1,0,0,0,0,0,0
COCCCNc1ncnc2sc3c(c12)CCC(C)C3 (centres undefined),?,?,0,0,23µM,0
CC1CCCCN1C(=S)NC(=O)c1ccccc1 (centres undefined),0,?,0,0,?,0
O=S(=O)(NNc1ccc(F)cc1F)c1cccc(Cl)c1,?,0,?,0,0,0
O=[N+]([O-])c1ccc(O)c(/C=N/Nc2nc3ccccc3[nH]2)c1,?,4.11µM,?,0,2.06µM,?
C=CC[n+]1ccc2ccccc2c1C,0,0,0,0,0,0
C=C(C)CN=C1NN=C(c2cc(C)n(-c3ccc(C)cc3)c2C)CS1,0,15µM,0,0,12µM,0
Nn1cnnc1N/N=C/c1cccc(Cl)c1Cl,18µM,0,?,0,0,?
Nc1ncc(-c2ccc(F)cc2)nc1N1CCN(CCO)CC1,0,0,0,0,0,0
COc1ccc(N(CC(=O)NCCSCc2cccc(Cl)c2)S(C)(=O)=O)cc1Cl,0,0,?,0,0,0

# From PubChem BioAssay
